According to PubChem BioAssay (NCATS):
Records with an inconclusive call do not appear. A call without a number means that no potency is given here. Activity calls are given as the source filed them. Unless noted, the call rests on the fitted dose curve; in most records, active means well fitted curve in the direction sought with a large enough effect; inconclusive means small, poorly fitted or top-dose-only effect, or another doubt; inactive means no such curve, though single readings can be large; an effect the other way counts as inactive or inconclusive. Residues, ends and D or L forms follow the SMILES beside them. *: point of attachment. Cbz = O=C(OCc1ccccc1)*

What was measured:
[1] = qHTS for differential inhibitors of proliferation of Plasmodium falciparum line D10 (AID 1877);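 further: parasites grown with compound for 72 h before DNA staining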; further: potency means the concentration at half of the fitted maximal effect
[2] = qHTS for differential inhibitors of proliferation of Plasmodium falciparum line Dd2 (AID 1882); settings: Potency: Plasmodium falciparum Dd2 proliferation inhibition; further: nearly all actives have a fitted effect of over 65% in size; further: potency means the concentration at half of the fitted maximal effect
Outline: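 SYBR Green DNA fluorescence (ex 485, em 535 nm) after overnight lysis quantifies parasite growth; compound exposure lasted 72 h at 37 C on infected red cells at 2.5% hematocrit, 0.3% parasitemia (final). Artemisinin 0.29 uM and vehicle wells define normalization.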

[3] = qHTS for differential inhibitors of proliferation of Plasmodium falciparum line W2 (AID 1883); settings: Potency: Plasmodium falciparum W2 proliferation inhibition;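 further: parasites grown with compound for 72 h before lysis and staining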; further: potency means the concentration at half of the fitted maximal effect
[4] = qHTS for differential inhibitors of proliferation of Plasmodium falciparum line HB3 (AID 1886); settings: Potency: Plasmodium falciparum HB3 proliferation inhibition;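 further: parasites grown with compound for 72 h before SYBR Green readout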; further: potency means the concentration at half of the fitted maximal effect
[5] = target: Ferritin light chain (Equus caballus) (UniProt P02791); assay: qHTS Validation Assay for Identification of Novel General Anesthetics (AID 2323); further: series mostly up to about 77 µM
Outline: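 Competitive displacement of profluorescent 1-aminoanthracene (1-AMA, 50% saturated solution in PBS) from 10 uM horse-spleen apoferritin. Compounds incubated 10 min at room temperature; fluorescence read at 380 nm excitation/535 nm emission, normalized to free 1-AMA and complex, fitted with four-parameter Hill equation.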

[6] = target: ATP-dependent DNA helicase Q1 (Homo sapiens) (UniProt P46063); assay: qHTS Validation Assay for Inhibitors of RecQ-Like Dna Helicase 1 (RECQ1) (AID 2353)
Outline: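 RECQ1T1 50 nM; forked duplex (20 bp + 30-nt ss tails) 200 nM, ATP 2 mM final; pH 8.0, 2 mM MgCl2, 2.5 ug/ml poly(dI-dC); 15 min compound preincubation; discontinuous kinetic read over 2 h at RT.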

[7] = target: RecQ-like DNA helicase BLM (Homo sapiens) (UniProt P54132); assay: qHTS Validation Assay for Inhibitors of Bloom's syndrome helicase (BLM) (AID 2364)
Outline: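 50 nM BLM preincubated 15 min at room temperature with compound in pH 8.0 Tris buffer containing 2.5 ug/ml poly(dI-dC); started with 200 nM TAMRA/BHQ-2 forked duplex and 2 mM ATP (final). Unwinding read as TAMRA fluorescence increase, two reads 2 h apart.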

[8] = qHTS Assay for Modulators of Human Peripheral Myelin Protein 22 (PMP22) Expression/Activity (AID 1967; active means well fitted curve in the direction sought with a large enough effect in the signal ratio; the % refers to the signal ratio)
Outline: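 MSC80 mouse Schwann cells stably carrying Pmp22 promoter–green click beetle luciferase plus EF-alpha–red luciferase control were dosed for 24h at 37 °C. Dual-colour luminescence was filter-overlap corrected; %Activity came from green/red ratio versus untreated cells.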

ATP-dependent DNA helicase Q1 (Homo sapiens), sequence (P46063 whole entry, looked up): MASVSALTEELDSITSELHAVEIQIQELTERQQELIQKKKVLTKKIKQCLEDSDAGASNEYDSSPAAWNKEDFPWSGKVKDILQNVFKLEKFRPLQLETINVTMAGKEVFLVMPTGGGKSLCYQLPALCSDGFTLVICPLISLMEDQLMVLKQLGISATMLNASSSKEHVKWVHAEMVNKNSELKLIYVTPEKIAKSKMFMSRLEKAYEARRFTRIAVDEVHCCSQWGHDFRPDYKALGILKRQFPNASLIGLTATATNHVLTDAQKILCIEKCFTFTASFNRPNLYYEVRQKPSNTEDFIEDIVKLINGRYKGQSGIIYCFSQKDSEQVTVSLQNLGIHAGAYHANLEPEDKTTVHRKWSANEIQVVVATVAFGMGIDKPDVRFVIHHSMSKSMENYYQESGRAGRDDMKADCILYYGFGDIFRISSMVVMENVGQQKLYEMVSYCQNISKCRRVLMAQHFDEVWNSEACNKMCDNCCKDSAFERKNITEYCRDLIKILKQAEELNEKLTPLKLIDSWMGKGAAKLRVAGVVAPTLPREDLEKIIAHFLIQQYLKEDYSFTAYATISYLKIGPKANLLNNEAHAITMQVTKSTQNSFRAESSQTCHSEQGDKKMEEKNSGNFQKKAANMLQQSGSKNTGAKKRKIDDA
Ferritin light chain (Equus caballus), sequence (P02791 2-175 limits assumed): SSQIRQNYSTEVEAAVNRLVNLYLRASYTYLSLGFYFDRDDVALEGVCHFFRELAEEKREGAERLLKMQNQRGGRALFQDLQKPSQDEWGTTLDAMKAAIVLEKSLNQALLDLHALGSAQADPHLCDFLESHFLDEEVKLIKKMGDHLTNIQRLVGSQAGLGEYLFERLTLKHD
RecQ-like DNA helicase BLM (Homo sapiens), sequence (P54132 whole entry, looked up): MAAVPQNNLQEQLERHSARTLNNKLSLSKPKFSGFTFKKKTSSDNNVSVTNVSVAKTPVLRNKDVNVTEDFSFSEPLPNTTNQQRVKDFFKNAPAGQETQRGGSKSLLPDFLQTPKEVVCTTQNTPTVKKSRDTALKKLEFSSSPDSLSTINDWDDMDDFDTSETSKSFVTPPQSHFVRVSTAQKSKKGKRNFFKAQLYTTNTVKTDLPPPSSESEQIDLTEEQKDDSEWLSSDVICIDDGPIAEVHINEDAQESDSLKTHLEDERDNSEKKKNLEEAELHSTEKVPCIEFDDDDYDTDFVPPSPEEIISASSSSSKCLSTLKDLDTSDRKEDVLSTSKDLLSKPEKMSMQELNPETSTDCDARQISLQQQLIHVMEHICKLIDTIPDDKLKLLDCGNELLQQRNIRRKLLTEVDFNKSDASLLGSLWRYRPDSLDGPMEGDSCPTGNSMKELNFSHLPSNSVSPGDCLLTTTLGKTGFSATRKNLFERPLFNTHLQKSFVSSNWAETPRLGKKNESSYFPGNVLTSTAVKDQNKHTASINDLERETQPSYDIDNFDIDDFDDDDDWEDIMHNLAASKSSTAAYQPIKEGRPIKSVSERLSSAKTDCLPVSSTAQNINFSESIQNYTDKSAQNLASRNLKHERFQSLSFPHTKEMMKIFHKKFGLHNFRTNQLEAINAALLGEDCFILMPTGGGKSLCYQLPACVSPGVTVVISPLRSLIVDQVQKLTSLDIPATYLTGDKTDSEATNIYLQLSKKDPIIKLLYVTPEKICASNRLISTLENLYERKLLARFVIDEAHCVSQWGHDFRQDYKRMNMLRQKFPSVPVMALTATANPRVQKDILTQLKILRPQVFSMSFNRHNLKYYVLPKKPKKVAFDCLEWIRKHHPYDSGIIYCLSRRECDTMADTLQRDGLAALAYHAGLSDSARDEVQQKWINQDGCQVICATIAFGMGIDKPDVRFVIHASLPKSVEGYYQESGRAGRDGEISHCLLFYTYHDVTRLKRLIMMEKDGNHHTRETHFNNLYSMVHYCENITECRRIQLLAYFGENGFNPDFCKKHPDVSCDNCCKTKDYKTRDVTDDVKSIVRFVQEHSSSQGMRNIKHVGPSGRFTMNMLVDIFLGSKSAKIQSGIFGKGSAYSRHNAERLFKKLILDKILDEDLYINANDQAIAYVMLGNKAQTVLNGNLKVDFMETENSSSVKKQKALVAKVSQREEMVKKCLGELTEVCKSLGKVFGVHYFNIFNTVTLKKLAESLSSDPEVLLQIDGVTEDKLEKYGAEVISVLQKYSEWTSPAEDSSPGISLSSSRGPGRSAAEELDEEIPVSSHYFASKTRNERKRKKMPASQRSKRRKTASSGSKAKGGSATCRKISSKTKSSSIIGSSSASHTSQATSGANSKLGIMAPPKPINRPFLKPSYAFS

Compound	Potency [1]	Potency [2]	Potency [3]	Potency [4]	Potency [5]	Potency [6]	Potency [7]	outcome [8]
Cc1nc(N=Nc2ccc(C(=O)O)cc2)c(COP(=O)(O)O)c(C=O)c1O	inactive	inactive	inactive	inactive	inactive	inactive	–	–
CC(=O)NNC(=O)N1Cc2ccccc2Oc2ccc(Cl)cc21	inactive	inactive	inactive	inactive	–	inactive	inactive	–
Nn1nnc2ccccc21	12.6 µM (active)	inactive	17.8 µM (active)	–	inactive	inactive	inactive	inactive
CCCCC[C@H](CC(=O)NO)C(=O)N[C@H](C(=O)N1CCC[C@H]1CO)C(C)C	1.58 µM (active)	3.55 µM (active)	2.51 µM (active)	2.82 µM (active)	inactive	inactive	inactive	–
NC(=O)c1ccccc1	inactive	inactive	inactive	inactive	inactive	inactive	–	–
C[N+](C)(C)CC=O	inactive	inactive	inactive	inactive	inactive	inactive	–	–
COc1ccccc1N1CCN(CCCCNC(=O)c2ccc3ccccc3c2)CC1	10 µM (active)	10 µM (active)	2.51 µM (active)	5.01 µM (active)	–	inactive	inactive	–
CC(C)NC[C@H](O)COc1ccc(CC(N)=O)cc1	inactive	inactive	inactive	inactive	inactive	inactive	–	–
CCCCCCCCCC(=O)NC(CN1CCOCC1)[C@H](O)c1ccccc1 (stereo partly drawn)	12.6 µM (active)	2.24 µM (active)	1.58 µM (active)	8.91 µM (active)	–	inactive	–	–
COc1ccc2c(c1)c(CC(=O)O)c(C)n2Cc1ccc(Cl)cc1	14.1 µM (active)	inactive	8.91 µM (active)	14.1 µM (active)	inactive	inactive	inactive	–
CN1C2CCC1CC(OC(c1ccccc1)c1ccccc1)C2 (stereo not drawn)	7.08 µM (active)	4.47 µM (active)	1.41 µM (active)	6.31 µM (active)	inactive	inactive	inactive	–
Nc1ncnc2c1c(-c1ccc(Oc3ccccc3)cc1)cn2C1CCCC1	12.6 µM (active)	7.94 µM (active)	3.55 µM (active)	12.6 µM (active)	–	inactive	–	–
CC(C)C[C@H](NC(=O)[C@H](O)[C@H](N)Cc1ccccc1)C(=O)O	inactive	inactive	inactive	inactive	inactive	inactive	–	–
C=CC[C@H](N)C(=O)O	inactive	inactive	inactive	inactive	inactive	inactive	inactive	–
N=C(N)c1ccc(OCCCCCOc2ccc(C(=N)N)cc2)cc1 (tested in a mixture with another compound)	0.199 µM (active)	1 µM (active)	0.355 µM (active)	0.224 µM (active)	inactive	inactive	inactive	–
CCN(c1nc(N)c(C(=O)N=C(N)N)nc1Cl)C(C)C	11.2 µM (active)	inactive	7.94 µM (active)	11.2 µM (active)	–	inactive	inactive	–
NCCCCN=C(N)N	inactive	inactive	inactive	inactive	inactive	inactive	–	–

Compound	Potency [1]	Potency [2]	Potency [3]	Potency [4]	Potency [5]	Potency [6]	Potency [7]	outcome [8]
CC(C)[C@H](NC(=O)OCc1ccccc1)C(=O)N[C@H](C=O)Cc1ccccc1 (Cbz-Val-Phe-aldehyde)	8.91 µM (active)	4.47 µM (active)	2.82 µM (active)	5.01 µM (active)	inactive	inactive	–	–
NC(=Nc1ccccc1)NC(=O)c1nc(Cl)c(N)nc1N	8.91 µM (active)	inactive	7.08 µM (active)	7.94 µM (active)	inactive	inactive	inactive	–
CCC1(O)CC2CN(CCc3c([nH]c4ccccc34)[C@@](C(=O)OC)(c3cc4c(cc3OC)N(C)C3[C@]45CCN4CC=C[C@@](CC)([C@@H](OC(C)=O)[C@]3(O)C(=O)OC)[C@H]45)C2)C1 (stereo partly drawn)	5.01 µM (active)	0.398 µM (active)	0.794 µM (active)	2.82 µM (active)	inactive	inactive	–	–
CC(=O)[C@H]1CCC2C3CC=C4C[C@@H](OS(=O)(=O)O)CC[C@]4(C)C3CC[C@@]21C (stereo partly drawn)	inactive	inactive	inactive	inactive	inactive	inactive	inactive	–
CCC1(O)CC2CN(CCc3c([nH]c4ccccc34)[C@@](C(=O)OC)(c3cc4c(cc3OC)N(C=O)C3[C@]45CCN4CC=C[C@@](CC)([C@@H](OC(C)=O)[C@]3(O)C(=O)OC)[C@H]45)C2)C1 (stereo partly drawn)	0.224 µM (active)	0.1 µM (active)	0.0501 µM (active)	1.78 µM (active)	inactive	inactive	–	–
Nc1nc2[nH]c(=O)cnc2c(=O)[nH]1	inactive	inactive	inactive	inactive	–	inactive	inactive	–
CCCCS(=N)(=O)CC[C@H](N)C(=O)O (stereo partly drawn)	inactive	inactive	8.91 µM (active)	inactive	–	inactive	–	–
COc1ccccc1N1CCN(CCCCN2C(=O)c3ccccc3C2=O)CC1	inactive	inactive	3.55 µM (active)	–	–	inactive	inactive	inactive
N#CC(C#N)=C(N)/C(C#N)=C/c1ccc(O)cc1	inactive	inactive	inactive	–	inactive	inactive	–	–
O=C(O)Cc1ccc(O)c(O)c1	inactive	inactive	–	inactive	inactive	inactive	–	–
COC(=O)[C@H](NC(=O)c1cc(-c2ccccc2)nc2ccccc12)c1ccccc1	inactive	inactive	12.6 µM (active)	–	inactive	inactive	–	–
O=C(O)c1ccccc1Nc1cccc(OCc2ccc3ccccc3n2)c1	inactive	inactive	–	inactive	inactive	inactive	–	–
COc1cc2c(CCNC(C)=O)c[nH]c2cc1O	inactive	inactive	–	inactive	inactive	inactive	inactive	inactive
Clc1nccc2c1ccc1ccccc12	inactive	inactive	–	inactive	inactive	inactive	inactive	–
c1ccc2nc(C3=NCCN3)ccc2c1	inactive	inactive	–	inactive	inactive	inactive	inactive	–
CCCn1c(=O)c2c(ncn2C)n(CCC)c1=O	inactive	inactive	–	inactive	–	inactive	–	–
